From PubChem BioAssay
Compounds with a hit are over-represented: about 4.6% of the library has one in this group of screens.
D1 antagonist = Antagonist of Human D 1 Dopamine Receptor: qHTS; AID 504652, 2011; actives 3.2% (n = 360,000); activity change, negative = inhibition, % at 10 µM; HEK293 TREx D1 cells, calcium flux, dopamine EC80; stronger effect = lower value; D(1A) dopamine receptor (Homo sapiens), P21728; in the data active = activity change below about -30%; also: % is scaled to controls: 0 for no effect and ±100 for the full control effect
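Compound effects on dopamine-evoked calcium signalling were measured in tetracycline-induced HEK293 Trex D1 cells. Dopamine at EC80 followed a 180 s compound pre-read, and fluorescence was tracked kinetically for 180 s more.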
D1 ag = Allosteric Agonists of the Human D1 Dopamine Receptor: qHTS. activation, % at 2 µM. actives 1% (n = 360,000). D(1A) dopamine receptor (Homo sapiens), P21728. HEK293 T-REx D1 cells, calcium flux, agonist mode; also: 0% is about no effect
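Agonism was scored from calcium flux recorded over 180 s (1 read/s) after pintool compound addition, following a 10-cycle baseline. Cells were inducible force-coupled HEK293 TREx D1, plated overnight at 30 C and loaded with no-wash calcium dye.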
TRHR enhancer = qHTS for Small Molecule Agonists and Allosteric Enhancers of Human TRH Receptor: Primary Screen for Enhancers; Thyrotropin-releasing hormone receptor (Homo sapiens), P34981; TRHR cells, fluo-8 calcium fluorescence, EC20 TRH enhancement; enhancement, % at 2 µM; actives 0.66% (n = 360,000); AID 493056, 2011; in the data active = enhancement above about 30%; also: 0% is about no effect
Target sequence (P34981 whole entry, looked up): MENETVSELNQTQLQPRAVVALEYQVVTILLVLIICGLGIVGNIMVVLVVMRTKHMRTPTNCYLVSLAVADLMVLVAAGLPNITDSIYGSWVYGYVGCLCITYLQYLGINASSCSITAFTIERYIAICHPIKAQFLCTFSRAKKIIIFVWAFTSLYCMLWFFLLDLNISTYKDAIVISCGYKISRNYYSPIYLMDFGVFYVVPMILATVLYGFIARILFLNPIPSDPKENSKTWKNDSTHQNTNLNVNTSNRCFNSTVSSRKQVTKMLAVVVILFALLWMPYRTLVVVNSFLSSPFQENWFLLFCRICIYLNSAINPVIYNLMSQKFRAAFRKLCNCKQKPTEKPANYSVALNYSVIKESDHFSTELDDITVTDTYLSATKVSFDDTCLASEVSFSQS
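Enhancer read-out: after compound pinning and an initial kinetic agonist-mode read, an EC20 of TRH (10 nM final) was injected and fluo-8 calcium signal (Ex 480/Em 530) followed at 1 s/cycle for 100 cycles in TRHR-expressing cells.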
D1 potentiator = Potentiators of Human D1 Dopamine Receptor: qHTS; HEK293 TREx D1 cells, calcium flux, dopamine EC20 potentiation; potentiation, % at 10 µM; actives 0.036% (n = 360,000); in the data active = potentiation above about 30%; also: 0% is about no effect
TRHR agonist = qHTS for Small Molecule Agonists and Allosteric Enhancers of Human TRH Receptor: Primary Screen for Agonists; actives 0.18% (n = 360,000); TRHR cells, calcium flux fluo-8, FDSS agonist mode; activation, % at 2 µM; Thyrotropin-releasing hormone receptor (Homo sapiens), P34981; also: 0% is about no effect
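TRHR-expressing cells, plated overnight in medium with 10% serum, were loaded with fluo-8 calcium dye at room temperature. After a 10 s baseline, library compound was pin-added and calcium release was recorded kinetically (ex 480/em 530) as agonist response.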
Epigenetic derep = Quantitative High-Throughput Screen for Regulators of Epigenetic Control. murine LDR cells, GFP reporter derepression, 30 h. Potency, µM (titrated, usually from 53.9 µM), for the others: at the highest dose GFP activation, usual class: activators. actives 0.2% (n = 280,000); active = well fitted activation curve with a large enough effect; inconclusive = small, poorly fitted or top-dose-only effect; also: potency is read from the fitted curve at half-maximal effect; % of control where 0% means no effect; nearly all actives have a fitted effect of over 60% in size
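GFP-positive cell count by laser-scanning cytometry (objects 20–120 um) after 30 h, 37 C compound exposure of murine LDR cells; reporter is CMV-GFP integrated at a silenced locus, inducible by HDAC or DNMT inhibitors.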
The depositor's hits bear a star. Rule as the data show it, unless noted: active = activation above about 30%; inactive = the rest.

Results for COc1ccc(-c2cc(C(F)(F)F)n3nc(C(=O)Nc4ccc(Cl)cc4C(F)(F)F)cc3n2)cc1OC ?
D1 antagonist: 12.6; D1 ag: -1.2; TRHR enhancer: 8.4; D1 potentiator: -1.4; TRHR agonist: -0.4; Epigenetic derep: 0.0%

What do the screens show for `O=C(NNC(=S)NC(=O)c1cccnc1)c1ccc(Cl)cc1`?
D1 antagonist: 7.8; D1 ag: 0.5; TRHR enhancer: -0.2; D1 potentiator: 1.4; TRHR agonist: -0.9; Epigenetic derep: -0.4%

What do the screens show for `O=C(CCCn1c(=O)[nH]c2cc(Cl)ccc2c1=O)NCCCN1CCN(c2ccc(F)cc2)CC1`?
D1 antagonist: -65.6*; D1 ag: -1.3; TRHR enhancer: 16.3; D1 potentiator: -12.1; TRHR agonist: -0.3; Epigenetic derep: -0.3%

What do the screens show for `COC(=O)c1ccc(COC(=O)c2ccccn2)cc1`?
D1 antagonist: -14.9; D1 ag: 0.2; TRHR enhancer: -1.4; D1 potentiator: 1.4; TRHR agonist: -0.1; Epigenetic derep: 0.0%

Results for COc1cc(CNCc2ccc(SC)cc2)cc(OC)c1 ?
D1 antagonist: -1.9; D1 ag: 32.9*; TRHR enhancer: 2.2; D1 potentiator: -0.8; TRHR agonist: 0.3; Epigenetic derep: 0.0%

What do the screens show for `COc1ccc(C2NCCc3c2[nH]c2ccccc32)cc1CN1CCc2cc(OC)c(OC)cc2C1C` (centres undefined)?
D1 antagonist: -54.2*; D1 ag: 36.4*; TRHR enhancer: 3.5; D1 potentiator: -5.0; TRHR agonist: 4.5; Epigenetic derep: 0.0%

What do the screens show for `CCC(CC)C(=O)N1CCN(Cc2nc3ccccc3c(=O)[nH]2)CC1`?
D1 antagonist: -2.3; D1 ag: 2.3; TRHR enhancer: 31.7*; D1 potentiator: -2.3; TRHR agonist: -0.8; Epigenetic derep: -1.1%

Results for N[C@@H](CCS(=O)O)C(=O)O ?
Epigenetic derep: 1.9%

What do the screens show for `Cc1ccc(CNC(=O)c2cnc(N(C)C)nc2)cc1`?
D1 antagonist: -41.6*; D1 ag: 0.9; TRHR enhancer: 4.0; D1 potentiator: -0.9; TRHR agonist: -1.4; Epigenetic derep: -1.7%

How did CCOC(=O)c1c(-c2ccccc2)csc1NC(=O)c1cc(-c2cccc(OC)c2)on1 do in these assays?
D1 antagonist: -5.1; D1 ag: 2.3; TRHR enhancer: -0.5; D1 potentiator: 1.5; TRHR agonist: 0.2; Epigenetic derep: -1.8%

What do the screens show for `N#Cc1nc(Nc2ccc3ccccc3c2)nc(NC2CCCC2)n1`?
D1 antagonist: 39.3; D1 ag: 3.5; TRHR enhancer: 26.2; D1 potentiator: 7.2; TRHR agonist: 1.1

What do the screens show for `CCSc1nnc(NC(=O)CC(C)C)s1`?
D1 antagonist: 13.9; D1 ag: 1.6; TRHR enhancer: 5.4; D1 potentiator: -9.2; TRHR agonist: -0.6; Epigenetic derep: -1.3%

What do the screens show for `Cc1ccc(Cl)cc1NC(=O)Cn1c(SCC(=O)NCc2ccccc2)nc2ccccc21`?
D1 antagonist: 0.4; D1 ag: 0.8; TRHR enhancer: -0.6; D1 potentiator: 0.3; TRHR agonist: 0.0; Epigenetic derep: 3.0%

How did C/C(=N\Nc1ccccc1[N+](=O)[O-])c1ccc(N2CCOCC2)cc1 do in these assays?
D1 antagonist: -9.0; D1 ag: 2.0; TRHR enhancer: 3.7; D1 potentiator: 9.0; TRHR agonist: -0.3; Epigenetic derep: -2.3%

Results for O=C(NCc1ccncc1)C(F)(F)C(F)(F)C(=O)NCc1ccncc1 ?
D1 antagonist: -42.6*; D1 ag: 5.7; TRHR enhancer: -0.9; D1 potentiator: -7.2; TRHR agonist: 0.7; Epigenetic derep: -1.0%

How did CCn1c(O)c(/C=N/N=C/c2ccc(OC)cc2)c2cc(C3=NNC(=O)CC3)ccc21 do in these assays?
D1 antagonist: 1.4; D1 ag: 29.0; TRHR enhancer: 14.8; D1 potentiator: 3.2; TRHR agonist: 9.7; Epigenetic derep: 7.08µM*

How did CCc1cccc(CC)c1NC(=O)CO/N=C(\C)c1cccs1 do in these assays?
D1 antagonist: -6.9; D1 ag: 29.7; TRHR enhancer: -12.4; D1 potentiator: -6.6; TRHR agonist: -0.3; Epigenetic derep: -1.1%

What do the screens show for `COc1cc(C(=O)O)ccc1OCc1c(C)noc1C`?
D1 ag: 0.5; TRHR enhancer: 2.1; D1 potentiator: -1.6; TRHR agonist: 0.6; Epigenetic derep: 1.0%

How did COc1ccc(C(=O)NCc2ccccc2CN2CCCC2)cc1S(=O)(=O)N1CCOCC1 do in these assays?
D1 antagonist: -57.3*; D1 ag: 0.7; TRHR enhancer: 4.4; D1 potentiator: -19.4; TRHR agonist: 0.3

How did COc1cccc(CC(=O)OCC(=O)NNC(=O)c2ccc(Br)cc2)c1 do in these assays?
D1 antagonist: -32.9*; D1 ag: 7.1; TRHR enhancer: -0.8; TRHR agonist: -0.1

What do the screens show for `CCOC(=O)c1c(C(C)(C)C)oc2ccc(O)cc12`?
D1 antagonist: -1.5; D1 ag: 88.2*; TRHR enhancer: -4.6; D1 potentiator: 3.0; TRHR agonist: -1.0; Epigenetic derep: 15.8%

How did COc1ccc(Cl)cc1NC(=O)c1cc(S(=O)(=O)NC2CCCCCC2)ccc1F do in these assays?
D1 antagonist: -5.5; D1 ag: 4.6; TRHR enhancer: 2.1; D1 potentiator: 1.0; TRHR agonist: 0.1; Epigenetic derep: 0.4%

Results for Cc1ccc(NC(=O)/C(C#N)=C/c2ccc(C)s2)c(C)c1 ?
D1 antagonist: 3.7; D1 ag: 42.9*; TRHR enhancer: -4.5; D1 potentiator: -2.0; TRHR agonist: -0.4; Epigenetic derep: 3.16µM*
